# Laboratory results: PubChem BioAssay
# Unmarked numbers belong to inactive results. The source made the active and inactive calls.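 How the source made its calls, unless noted: active means mean inhibition above 46.5%, the solvent-only control mean plus 3 SD; inactive means the rest.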
# Key:
# [1] = biological target: Nuclear receptor coactivator 3 (Homo sapiens) (UniProt Q9Y6Q9); test: NCOA3 GAL4-fusion reporter inhibition – cell-based, luminescence, quadruplicate, confirmation (AID 588792;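 active means mean inhibition over 43.08%, the solvent-only control mean plus 3 SD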;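 further: 0% = DMSO treated cells and 100% = gossypol at 36 µM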); details: HEK293 GAL4-SRC3 luciferase reporter, at 3.6 µM, stronger effect = higher value
# [2] = tested on: transactivating tegument protein VP16 (Human herpesvirus 1), Gal4-VP16 luciferase reporter; test: repression of VP16-driven luciferase reporter – cell-based, luminescence, high throughput, counter-screen for SRC3 inhibitor project (AID 588794; in the data active means inhibition above about 30%); details: mammalian cells, at 3.6 µM, stronger effect = higher value
# [3] = biological target: Nuclear receptor coactivator 1 (Homo sapiens) (UniProt Q15788); test: NCOA1 GAL4-fusion reporter inhibition – cell-based, luminescence, quadruplicate, confirmation (AID 588820;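 active means mean inhibition above 46.68%, the untreated control wells mean plus 3 SD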;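 further: 0% = DMSO wells and 100% = gossypol 36 µM treated wells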); details: HEK293 GAL4-SRC1 luciferase reporter, at 3.6 µM, stronger effect = higher value
# [4] = repression of VP16-driven luciferase reporter – cell-based, luminescence, high throughput, counter-screen for SRC1 inhibitor project (AID 588824; in the data active means inhibition above about 25%); details: cell-based VP16 transactivation luciferase luminescence; at 3.6 µM; stronger effect = higher value
# [5] = StAR promoter reporter inhibitors, counter-screen for LRH-1 inverse agonist project, cell-based, luminescence, high throughput (AID 651611; in the data active means inhibition above about 28%); details: StAR promoter luciferase reporter counterscreen, at 3.6 µM, stronger effect = higher value
# [6] = biological target: Nuclear receptor subfamily 5 group A member 2 (Homo sapiens) (UniProt O00482); test: NR5A2 activity suppression in reporter cells – cell-based, luminescence, confirmation (AID 651613; in the data active means inhibition above about 42%;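 further: HEK293T cells co-transfected with LRH-1 and StAR promoter luciferase reporter; 0% = vehicle wells and 100% = parental cells lacking receptor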); details: cell-based LRH-1 luciferase reporter, inverse agonism; at 3.6 µM; stronger effect = higher value
# [7] = biological target: Steroidogenic factor 1 (Homo sapiens) (UniProt Q13285); test: inverse agonism at SF1 nuclear receptor – cell-based, luminescence, high throughput, counter-screen for LRH-1 inverse agonist project (AID 651614; in the data active means inhibition above about 44%;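 further: cells cotransfected with StAR promoter reporter and SF1 expression vector; 0% = vehicle on cells with receptor and 100% = vehicle on cells lacking receptor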); details: cell-based SF1 luciferase reporter, at 3.6 µM, stronger effect = higher value
# [8] = compounds suppressing VP16-driven luciferase signal – cell-based, luminescence, high throughput, counter-screen for LRH-1 inverse agonist project (AID 651615; in the data active means inhibition above about 33%); details: Gal4-VP16 luciferase reporter cells, at 3.6 µM, stronger effect = higher value
# [9] = tested on: transactivating tegument protein VP16 (Human herpesvirus 1); test: compounds suppressing VP16-driven luciferase signal – cell-based, luminescence, single concentration, counter-screen for SRC2 inhibitor project (AID 652007; in the data active means inhibition above about 36%); details: cell-based VP16 transactivation luciferase reporter, at 8.9 µM, stronger effect = higher value
# [10] = biological target: Nuclear receptor coactivator 2 (Homo sapiens) (UniProt Q15596); test: inhibition of GAL4-SRC2 driven luciferase expression – cell-based, luminescence, HEK293, triplicate, confirmation (AID 652008); details: HEK293 GAL4-SRC2 luciferase reporter, at 8.9 µM, stronger effect = higher value;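 further: 0% = DMSO-treated cells and 100% = Gossypol at 36 µM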
# Sequence of Nuclear receptor coactivator 2 (Homo sapiens) (Q15596 whole entry, looked up, the tested form may be a part): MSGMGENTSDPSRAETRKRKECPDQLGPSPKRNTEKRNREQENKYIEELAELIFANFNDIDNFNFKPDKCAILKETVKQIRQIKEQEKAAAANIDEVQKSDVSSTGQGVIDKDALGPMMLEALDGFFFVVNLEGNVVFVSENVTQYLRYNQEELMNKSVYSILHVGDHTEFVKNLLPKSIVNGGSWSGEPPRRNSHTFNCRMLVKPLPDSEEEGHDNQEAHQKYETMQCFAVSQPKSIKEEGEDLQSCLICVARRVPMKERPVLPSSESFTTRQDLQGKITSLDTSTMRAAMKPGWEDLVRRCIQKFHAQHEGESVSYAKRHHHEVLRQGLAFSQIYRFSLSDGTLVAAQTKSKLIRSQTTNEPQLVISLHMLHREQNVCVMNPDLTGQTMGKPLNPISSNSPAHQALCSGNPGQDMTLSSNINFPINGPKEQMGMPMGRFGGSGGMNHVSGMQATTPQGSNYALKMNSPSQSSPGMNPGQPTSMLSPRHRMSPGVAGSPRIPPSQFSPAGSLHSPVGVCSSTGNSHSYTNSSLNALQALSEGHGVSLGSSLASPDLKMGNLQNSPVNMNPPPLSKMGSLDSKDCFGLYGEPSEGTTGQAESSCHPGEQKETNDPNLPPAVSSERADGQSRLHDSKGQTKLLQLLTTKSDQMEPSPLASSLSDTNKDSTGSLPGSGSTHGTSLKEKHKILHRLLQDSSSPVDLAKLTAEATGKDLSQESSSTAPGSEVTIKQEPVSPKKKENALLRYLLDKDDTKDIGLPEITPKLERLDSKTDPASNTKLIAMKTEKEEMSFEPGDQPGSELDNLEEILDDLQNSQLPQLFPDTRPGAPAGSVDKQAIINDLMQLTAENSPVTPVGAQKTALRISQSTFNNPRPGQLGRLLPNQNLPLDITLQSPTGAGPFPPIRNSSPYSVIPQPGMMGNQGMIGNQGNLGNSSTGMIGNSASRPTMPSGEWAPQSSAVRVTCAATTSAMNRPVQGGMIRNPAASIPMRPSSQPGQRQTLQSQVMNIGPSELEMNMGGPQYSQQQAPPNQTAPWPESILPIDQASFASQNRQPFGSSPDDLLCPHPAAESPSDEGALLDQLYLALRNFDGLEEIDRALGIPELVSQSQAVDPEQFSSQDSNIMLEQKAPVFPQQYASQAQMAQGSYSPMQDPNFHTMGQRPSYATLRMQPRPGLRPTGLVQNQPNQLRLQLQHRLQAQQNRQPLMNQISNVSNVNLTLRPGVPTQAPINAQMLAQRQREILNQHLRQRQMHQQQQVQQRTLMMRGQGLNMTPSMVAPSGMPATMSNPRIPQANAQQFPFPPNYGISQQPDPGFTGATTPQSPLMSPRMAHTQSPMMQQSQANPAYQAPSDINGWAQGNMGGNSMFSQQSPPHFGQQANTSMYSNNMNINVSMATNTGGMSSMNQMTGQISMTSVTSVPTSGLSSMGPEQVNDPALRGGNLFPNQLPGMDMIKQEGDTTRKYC
# Sequence of Steroidogenic factor 1 (Homo sapiens) (Q13285 whole entry, looked up, the tested form may be a part): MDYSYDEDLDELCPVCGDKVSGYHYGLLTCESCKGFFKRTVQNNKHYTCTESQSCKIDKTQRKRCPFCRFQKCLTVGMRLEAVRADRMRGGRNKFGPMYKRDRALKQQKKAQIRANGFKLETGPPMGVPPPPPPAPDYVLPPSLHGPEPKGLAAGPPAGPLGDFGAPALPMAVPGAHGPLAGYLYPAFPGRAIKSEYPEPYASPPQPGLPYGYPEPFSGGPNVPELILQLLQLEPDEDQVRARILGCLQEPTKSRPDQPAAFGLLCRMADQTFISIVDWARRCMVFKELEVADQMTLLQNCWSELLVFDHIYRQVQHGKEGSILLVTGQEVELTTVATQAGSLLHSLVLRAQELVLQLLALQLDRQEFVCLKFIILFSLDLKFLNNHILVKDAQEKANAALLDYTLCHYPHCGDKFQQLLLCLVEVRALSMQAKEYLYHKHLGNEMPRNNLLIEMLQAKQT
# Sequence of Nuclear receptor coactivator 1 (Homo sapiens) (Q15788 whole entry, looked up, the tested form may be a part): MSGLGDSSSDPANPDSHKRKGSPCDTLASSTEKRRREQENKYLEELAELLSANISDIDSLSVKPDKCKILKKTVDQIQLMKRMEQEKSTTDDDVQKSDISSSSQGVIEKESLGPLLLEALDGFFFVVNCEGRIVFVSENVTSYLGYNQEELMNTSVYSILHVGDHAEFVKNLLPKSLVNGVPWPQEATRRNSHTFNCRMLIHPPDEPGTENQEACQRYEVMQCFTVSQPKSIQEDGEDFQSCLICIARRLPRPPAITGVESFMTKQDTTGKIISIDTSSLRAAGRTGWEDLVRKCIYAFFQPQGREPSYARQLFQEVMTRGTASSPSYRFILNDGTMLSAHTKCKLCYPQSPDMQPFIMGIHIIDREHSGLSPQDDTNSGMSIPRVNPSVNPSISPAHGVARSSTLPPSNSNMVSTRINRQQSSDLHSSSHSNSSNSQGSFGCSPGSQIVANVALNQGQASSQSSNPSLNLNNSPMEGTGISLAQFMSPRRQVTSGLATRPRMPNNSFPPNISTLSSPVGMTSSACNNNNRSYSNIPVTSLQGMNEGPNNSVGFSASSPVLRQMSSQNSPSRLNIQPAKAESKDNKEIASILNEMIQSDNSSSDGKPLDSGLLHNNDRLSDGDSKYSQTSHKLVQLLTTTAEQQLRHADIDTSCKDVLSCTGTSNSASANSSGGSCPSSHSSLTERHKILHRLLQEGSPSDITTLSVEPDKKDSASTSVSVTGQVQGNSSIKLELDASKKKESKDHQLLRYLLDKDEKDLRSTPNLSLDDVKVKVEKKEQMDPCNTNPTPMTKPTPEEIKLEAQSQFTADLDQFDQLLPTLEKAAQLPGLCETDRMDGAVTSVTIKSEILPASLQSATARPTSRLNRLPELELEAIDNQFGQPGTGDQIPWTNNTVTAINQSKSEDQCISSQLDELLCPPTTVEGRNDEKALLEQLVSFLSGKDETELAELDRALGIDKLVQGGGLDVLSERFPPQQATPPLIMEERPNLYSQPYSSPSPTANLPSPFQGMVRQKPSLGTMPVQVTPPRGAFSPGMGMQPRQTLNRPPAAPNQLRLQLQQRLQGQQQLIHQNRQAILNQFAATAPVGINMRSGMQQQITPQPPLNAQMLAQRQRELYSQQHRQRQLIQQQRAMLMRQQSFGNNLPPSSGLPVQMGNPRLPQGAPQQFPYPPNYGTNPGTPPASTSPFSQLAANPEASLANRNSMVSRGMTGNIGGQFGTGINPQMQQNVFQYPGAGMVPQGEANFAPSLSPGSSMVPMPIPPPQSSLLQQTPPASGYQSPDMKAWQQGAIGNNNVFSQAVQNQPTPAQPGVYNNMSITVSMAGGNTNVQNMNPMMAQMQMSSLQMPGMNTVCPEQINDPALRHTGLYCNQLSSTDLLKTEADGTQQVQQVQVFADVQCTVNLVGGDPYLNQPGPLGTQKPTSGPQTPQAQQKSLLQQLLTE
# Sequence of Nuclear receptor coactivator 3 (Homo sapiens) (Q9Y6Q9 whole entry, looked up, the tested form may be a part): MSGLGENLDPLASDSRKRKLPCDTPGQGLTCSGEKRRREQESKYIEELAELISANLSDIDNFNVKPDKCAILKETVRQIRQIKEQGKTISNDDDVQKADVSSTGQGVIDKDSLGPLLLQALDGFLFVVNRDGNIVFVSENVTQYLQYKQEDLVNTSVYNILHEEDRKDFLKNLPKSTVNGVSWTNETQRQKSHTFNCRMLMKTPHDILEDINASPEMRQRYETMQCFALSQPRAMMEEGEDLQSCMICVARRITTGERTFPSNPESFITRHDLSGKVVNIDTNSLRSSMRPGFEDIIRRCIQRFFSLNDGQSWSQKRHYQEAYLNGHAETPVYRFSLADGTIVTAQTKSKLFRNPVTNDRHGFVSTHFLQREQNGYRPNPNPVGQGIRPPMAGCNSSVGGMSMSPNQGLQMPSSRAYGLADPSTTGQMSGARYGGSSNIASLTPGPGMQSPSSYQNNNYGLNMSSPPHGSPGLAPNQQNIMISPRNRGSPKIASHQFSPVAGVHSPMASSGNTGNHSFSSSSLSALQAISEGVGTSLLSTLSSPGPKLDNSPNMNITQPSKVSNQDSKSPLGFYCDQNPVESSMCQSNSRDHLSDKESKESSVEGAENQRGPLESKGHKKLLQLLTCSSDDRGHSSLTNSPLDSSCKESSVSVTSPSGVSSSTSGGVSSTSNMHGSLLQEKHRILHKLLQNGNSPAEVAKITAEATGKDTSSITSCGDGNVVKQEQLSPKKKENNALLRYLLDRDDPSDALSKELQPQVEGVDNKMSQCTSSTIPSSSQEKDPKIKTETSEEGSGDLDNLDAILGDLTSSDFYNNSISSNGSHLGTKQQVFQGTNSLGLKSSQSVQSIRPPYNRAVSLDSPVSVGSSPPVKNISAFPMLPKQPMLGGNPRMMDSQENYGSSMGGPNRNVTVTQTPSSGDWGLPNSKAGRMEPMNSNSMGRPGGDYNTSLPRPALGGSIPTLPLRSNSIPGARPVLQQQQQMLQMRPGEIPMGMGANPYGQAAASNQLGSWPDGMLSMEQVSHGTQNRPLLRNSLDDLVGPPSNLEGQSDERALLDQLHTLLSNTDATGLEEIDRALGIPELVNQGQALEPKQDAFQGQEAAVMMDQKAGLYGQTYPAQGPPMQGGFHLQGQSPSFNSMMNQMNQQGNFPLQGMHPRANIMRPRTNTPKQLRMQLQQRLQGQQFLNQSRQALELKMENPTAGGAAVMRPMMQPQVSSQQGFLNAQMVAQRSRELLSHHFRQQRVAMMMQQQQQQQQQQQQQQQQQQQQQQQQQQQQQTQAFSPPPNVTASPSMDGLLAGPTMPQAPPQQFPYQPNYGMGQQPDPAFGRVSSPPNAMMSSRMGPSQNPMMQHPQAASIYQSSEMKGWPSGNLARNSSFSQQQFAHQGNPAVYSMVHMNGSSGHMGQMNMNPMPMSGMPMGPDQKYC
Compound,inhibition [1],inhibition [2],inhibition [3],inhibition [4],inhibition [5],inhibition [6],inhibition [7],inhibition [8],inhibition [9],inhibition [10]
CCCN(CC)c1ncnc2[nH]ncc12,72.3% (active),52.6% (active),71.4% (active),50.1% (active),25.9%,45% (active),37.1%,69.2% (active),-9.97%,43.2%
CN1CCN(c2ccc(-c3ccc4ccccc4n3)cc2)CC1,72.1% (active),62.6% (active),34.8%,36.6% (active),63.8% (active),8.01%,64% (active),26.9%,61.1% (active),79.3% (active)
COc1ccc(-n2ncc3c(N(C)C4CCCCC4)ncnc32)cc1,63.9% (active),53.6% (active),37.6%,40.1% (active),30% (active),-23.3%,28.6%,20.2%,42.7% (active),80.3% (active)
O=C(CN1C(=O)c2ccccc2S1(=O)=O)c1ccc2c(c1)OCCO2,87.8% (active),89.7% (active),64% (active),84.8% (active),85.1% (active),86.3% (active),84.5% (active),84.4% (active),91.4% (active),95.2% (active)
COc1cccc2c1C(=O)c1c(O)c3c(c(O)c1C2=O)CC(O)(C(=O)CO)CC3OC1CC(N(C)C)C(O)C(C)O1 (stereo not given),96.6% (active),97% (active),85.8% (active),96.7% (active),85.1% (active),107% (active),96% (active),96.5% (active),36.9% (active),57.6% (active)
